Experimental data reported in publication PMC4336329 (PLoS ONE, 2015).
The campaign covered roughly 310,000 compounds. About 14,000 (4.5%) showed an effect of 50% or more. The effect is printed as a negative number. The sample as a whole holds a higher share of strong results than the screen did.

What follows are compounds tested against human ether-à-go-go-related gene (hERG) potassium channel (human, UniProt Q12809) (assay: primary screen, population patch clamp on CHO cells stably expressing hERG; higher = less effect of the substance).
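Also: peak tail current of the secondary pulse compared with the same well before compound.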

human ether-à-go-go-related gene (hERG) potassium channel, sequence (Q12809 whole entry, looked up): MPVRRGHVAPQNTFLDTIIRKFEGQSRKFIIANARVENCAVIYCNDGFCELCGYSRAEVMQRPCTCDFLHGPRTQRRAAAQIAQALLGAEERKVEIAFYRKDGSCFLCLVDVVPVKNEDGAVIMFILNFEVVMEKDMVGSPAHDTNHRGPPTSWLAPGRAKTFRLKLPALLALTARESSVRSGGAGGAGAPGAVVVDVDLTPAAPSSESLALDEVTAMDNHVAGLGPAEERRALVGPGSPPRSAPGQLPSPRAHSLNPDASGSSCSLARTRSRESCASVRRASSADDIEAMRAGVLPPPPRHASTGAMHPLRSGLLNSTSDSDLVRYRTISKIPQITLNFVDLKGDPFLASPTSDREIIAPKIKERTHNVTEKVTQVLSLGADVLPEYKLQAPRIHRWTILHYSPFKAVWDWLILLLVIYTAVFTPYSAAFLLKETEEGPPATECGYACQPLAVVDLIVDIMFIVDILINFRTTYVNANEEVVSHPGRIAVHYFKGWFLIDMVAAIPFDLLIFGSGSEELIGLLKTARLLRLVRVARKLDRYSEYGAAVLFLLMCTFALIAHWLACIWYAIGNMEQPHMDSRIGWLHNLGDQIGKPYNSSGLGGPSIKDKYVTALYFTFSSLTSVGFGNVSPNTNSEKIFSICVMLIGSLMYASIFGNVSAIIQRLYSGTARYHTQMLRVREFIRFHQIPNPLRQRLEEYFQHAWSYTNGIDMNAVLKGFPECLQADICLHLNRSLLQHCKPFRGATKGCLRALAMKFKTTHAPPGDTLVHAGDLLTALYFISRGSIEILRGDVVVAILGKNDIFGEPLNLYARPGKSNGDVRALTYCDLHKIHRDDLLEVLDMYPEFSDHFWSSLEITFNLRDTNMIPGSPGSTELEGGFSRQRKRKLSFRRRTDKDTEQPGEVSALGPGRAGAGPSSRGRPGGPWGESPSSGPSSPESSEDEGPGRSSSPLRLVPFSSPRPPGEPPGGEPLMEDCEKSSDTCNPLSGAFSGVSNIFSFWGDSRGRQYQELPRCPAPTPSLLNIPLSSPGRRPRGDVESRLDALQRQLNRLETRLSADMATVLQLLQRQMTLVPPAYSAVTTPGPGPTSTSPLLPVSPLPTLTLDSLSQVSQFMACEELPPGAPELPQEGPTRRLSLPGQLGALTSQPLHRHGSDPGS

Compared with O=c1[nH]c(C2CCN(S(=O)(=O)c3ccc(C(F)(F)F)cc3)CC2)nc2c1nnn2Cc1ccccc1, NS(=O)(=O)c1ccc(CCNC(=O)CSc2nc3ccccc3c(=O)n2CCN2CCOCC2)cc1 is higher in “hERG current change (%, negative = inhibition) at 10uM” value: 8.98% for the first, 41.4% for the second.

Going from Cc1ccc(S(=O)(=O)N(C)C)cc1NC(=S)N(CCC#N)Cc1cccnc1 to Cc1ccc2cc(C#N)c(NCCNC(=S)NCCCN(C)C)nc2c1C, the “hERG current change (%, negative = inhibition) at 10uM” value rises from -10.3% to -0.554%.

Going from Cc1ccc(C(C)C)cc1OCCOCCN1CCCC1 to Cc1cc(C)c(NC(=O)CSc2nc3ccccc3c(=O)n2CCCN2CCOCC2)c(C)c1, the “hERG current change (%, negative = inhibition) at 10uM” value falls from -38.9% to -47.6%.

Compared with COc1ccc(-c2nc(NC(=O)CSCCO)sc2C)cc1, COc1ccc(NC(=O)c2cn3c(nc4ccccc43)c(C#N)c2C)cc1 is higher in “hERG current change (%, negative = inhibition) at 10uM” value: -4.57% for the first, 3.29% for the second.

Going from Cc1ccc(NC(=O)CSc2nc3ccccc3c(=O)n2CCCC(=O)NCCCN2CCOCC2)cc1C to COc1cccc(NC(=O)CSc2nc3ccccc3c(=O)n2CCCC(=O)NCCCN2CCOCC2)c1, the “hERG current change (%, negative = inhibition) at 10uM” value rises from -69.1% to -59.8%.

Compared with O=C(CSc1nc2ccccc2c(=O)n1CCCN1CCOCC1)Nc1ccc2c(c1)OCO2, NC(=O)c1ccc(NC(=O)CSc2nc3ccccc3c(=O)n2CCCN2CCOCC2)cc1 is higher in “hERG current change (%, negative = inhibition) at 10uM” value: -43.6% for the first, -5.06% for the second.

Compared with CCOC(=O)C(C)On1c(-n2nc(C)cc2C)nc2ccccc2c1=O (stereo not drawn), CCOC(=O)C(C)On1c(SC(C)C(=O)OCC)nc2ccccc2c1=O (stereo not drawn) is lower in “hERG current change (%, negative = inhibition) at 10uM” value: 9.29% for the first, -53.5% for the second.

Going from CCOC(=O)C(C)Sc1nc2ccccc2c(=O)n1CC (stereo not drawn) to COc1cccc(NC(=O)CSc2nc3ccccc3c(=O)n2C)c1, the “hERG current change (%, negative = inhibition) at 10uM” value rises from -22.4% to -7.76%.

First: CCCCn1c(SCC(=O)Nc2cccc(OC)c2)nc2ccc(N3CCOCC3)cc2c1=O
Second: C=CCn1c(SCC(=O)Nc2ccc(N3CCOCC3)cc2)nc2ccccc2c1=O
The “hERG current change (%, negative = inhibition) at 10uM” value of the first is lower: -9.77% for the first, 3.75% for the second.

Going from O=C(CCCn1c(SCc2cccc(F)c2)nc2ccccc2c1=O)NCC1CCCO1 (stereo not drawn) to O=C(CCCn1c(SCc2cccc([N+](=O)[O-])c2)nc2ccccc2c1=O)NCC1CCCO1 (stereo not drawn), the “hERG current change (%, negative = inhibition) at 10uM” value falls from 8.35% to -59.7%.

Going from O=C(CCCn1c(SCC(=O)NCCc2ccccc2)nc2ccccc2c1=O)NCC1CCCO1 (stereo not drawn) to O=C(CCCn1c(SCC(=O)NCC2CCCO2)nc2ccccc2c1=O)NCc1ccccc1 (stereo not drawn), the “hERG current change (%, negative = inhibition) at 10uM” value falls from -22.8% to -29.6%.

Compared with O=C(NCc1ccccc1)[C@]1(C(F)(F)F)C[C@H](CCc2ccccc2)CCCO1, C=CCNC(=O)CCCc1ccccc1 is higher in “hERG current change (%, negative = inhibition) at 10uM” value: 3.84% for the first, 7.65% for the second.

First: Cn1cc(Br)c(C(=O)Nc2sc3c(c2C(N)=O)CCC3)n1
Second: Cc1ccc(NC(=O)CSc2nc3ccccc3c(=O)n2CCCC(=O)NCC2CCCO2)cc1 (stereo not drawn)
The “hERG current change (%, negative = inhibition) at 10uM” value of the first is higher: 18.4% for the first, -0.641% for the second.

First: Cc1ccc(Cl)cc1NC(=O)c1cc(NC(=O)C2CCCCC2C(=O)O)ccc1N1CCOCC1 (stereo not drawn)
Second: CCc1ccc(NC(=O)CSc2nc3ccccc3c(=O)n2CCCC(=O)NCCCN2CCOCC2)cc1
The “hERG current change (%, negative = inhibition) at 10uM” value of the first is higher: -6.57% for the first, -66.6% for the second.

Going from COc1cccc(CCNC(=O)CCc2nnc(-c3ccc4c(c3)OCO4)o2)c1 to COc1cccc(NC(=O)CSc2nc3ccccc3c(=O)n2CCCC(=O)NCC2CCCO2)c1 (stereo not drawn), the “hERG current change (%, negative = inhibition) at 10uM” value falls from -7.05% to -70.3%.

Going from Cc1cc(OCC(=O)NCc2ccccn2)c2c(C)c(C)c(=O)oc2c1 to COc1ccc(NC(=O)CSc2nc3ccccc3c(=O)n2CCCC(=O)NCC2CCCO2)c(OC)c1 (stereo not drawn), the “hERG current change (%, negative = inhibition) at 10uM” value falls from -11.2% to -33.8%.

Going from CCOC(=O)C(=O)Nc1nc(-c2ccccc2)c(-c2ccccc2)o1 to CCOc1ccc(NC(=O)CSc2nc3ccccc3c(=O)n2CCCC(=O)NCC2CCCO2)cc1 (stereo not drawn), the “hERG current change (%, negative = inhibition) at 10uM” value rises from -32.1% to 3.34%.

Going from O=C(CCCn1c(SCC(=O)NCC2CCCO2)nc2ccccc2c1=O)NCC1CCCO1 (stereo not drawn) to O=C(CCCn1c(SCC(=O)NC2CCCCC2)nc2ccccc2c1=O)NCC1CCCO1 (stereo not drawn), the “hERG current change (%, negative = inhibition) at 10uM” value falls from -5.18% to -61.5%.

Compared with CCc1ccc(NC(=O)CSc2nc3ccccc3c(=O)n2CCN2CCOCC2)cc1, COc1ccc(NC(=O)CCN2C(=O)c3cccc([N+](=O)[O-])c3C2=O)cc1 is higher in “hERG current change (%, negative = inhibition) at 10uM” value: -67.6% for the first, -5.08% for the second.

Going from O=C(CSc1nnc(-c2ccccc2F)o1)N1CCNC1=O to O=C1CCC(c2ccc3c(c2)CCC3)=NN1, the “hERG current change (%, negative = inhibition) at 10uM” value rises from -32.1% to 17.3%.

Going from CCC(=O)Oc1ccc(C(=O)Nc2ccccc2C(=O)NCC(C)C)cc1 to CCCCN1C(=O)C(NC(=O)C2CC2)(C(F)(F)F)C2=C1CC(C)(C)CC2=O (stereo not drawn), the “hERG current change (%, negative = inhibition) at 10uM” value falls from 15.6% to 10.9%.
